Assay results as given in PubChem BioAssay (NCI).
About 83,000 compounds went through this panel and 20% of them were active in at least one assay; those are over-represented in the sample as a whole.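 Plates (96-well) were seeded with cells, treated with compound at one concentration, and incubated for 48 hours before percent growth was determined.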 The source made the active and inactive calls. Rule for the calls: active = growth percent below 10; inactive = the rest.

Experiments:
Experiment in all cases: NCI-60 one-dose screen, 48 h (100 = growth as untreated, 0 = no growth, -100 = all killed)
Details in all cases: 10 µM unless noted
SR leukemia = tested on: SR leukemia
RPMI-8226 leukemia = tested on: RPMI-8226 leukemia
OVCAR-8 ovarian = tested on: OVCAR-8 ovarian
OVCAR-5 ovarian = tested on: OVCAR-5 ovarian
OVCAR-4 ovarian = tested on: OVCAR-4 ovarian
SK-OV-3 ovarian = tested on: SK-OV-3 ovarian
IGROV1 ovarian = tested on: IGROV1 ovarian
OVCAR-3 ovarian = tested on: OVCAR-3 ovarian
NCI/ADR-RES ovarian = tested on: NCI/ADR-RES ovarian

Measured: growth

CC1=C(C(=O)c2ccccc2)C(c2cccc(Cl)c2Cl)n2c(nc3ccccc32)N1 (configuration not stated)
inactive: SR leukemia 39.2% | RPMI-8226 leukemia 86% | OVCAR-8 ovarian 26.3% | OVCAR-5 ovarian 60.3% | OVCAR-4 ovarian 65.2% | SK-OV-3 ovarian 33.7% | IGROV1 ovarian 77.7% | OVCAR-3 ovarian 35.5% | NCI/ADR-RES ovarian 19.1%

C=C1CC[C@@H]2[C@]3(C)COC(c4cn(-c5ccccc5)nc4-c4ccccc4)O[C@@H]3CC[C@@]2(C)[C@@H]1C/C=C1/C(=O)OC[C@H]1O (some centres not stated)
active: SR leukemia -32.7% | RPMI-8226 leukemia -10.3% | OVCAR-8 ovarian -49.5% | OVCAR-5 ovarian -50.5% | OVCAR-4 ovarian -30.4% | IGROV1 ovarian -76.7% | OVCAR-3 ovarian -77.8% | NCI/ADR-RES ovarian -69.4%
inactive: SK-OV-3 ovarian 12.6%

N/C(=N\c1nc2ccccc2s1)NC(=O)Nc1c(Cl)cccc1Cl
inactive: SR leukemia 17.2% | RPMI-8226 leukemia 17.2% | OVCAR-8 ovarian 49.5% | OVCAR-5 ovarian 49.3% | OVCAR-4 ovarian 56.7% | SK-OV-3 ovarian 65.2% | IGROV1 ovarian 49.4% | OVCAR-3 ovarian 28.2%
active: NCI/ADR-RES ovarian 7.17%

O=C(Nc1ccccc1)N1CCN(c2cc(-c3cn(-c4ccccc4)nc3-c3cccc(O)c3)ccn2)CC1
inactive: SR leukemia 19.2% | RPMI-8226 leukemia 32.5% | OVCAR-8 ovarian 43.9% | OVCAR-5 ovarian 106% | OVCAR-4 ovarian 84.2% | SK-OV-3 ovarian 98.1% | IGROV1 ovarian 84% | OVCAR-3 ovarian 98.2% | NCI/ADR-RES ovarian 23.7%

COc1ccc([C@H](C)Nc2nc(Cl)nc3ccccc23)cc1
inactive: SR leukemia 17.9% | RPMI-8226 leukemia 23.6% | OVCAR-8 ovarian 56.4% | OVCAR-5 ovarian 54.7% | OVCAR-4 ovarian 62.9% | SK-OV-3 ovarian 70.5% | IGROV1 ovarian 63.2% | OVCAR-3 ovarian 78.7% | NCI/ADR-RES ovarian 21.5%

C=C1CC[C@@H]2[C@]3(C)COC(c4cn[nH]c4-c4ccc(OC)cc4)O[C@@H]3CC[C@@]2(C)[C@@H]1C/C=C1/C(=O)OCC1O (some centres not stated)
inactive: IGROV1 ovarian 17.1% | NCI/ADR-RES ovarian 16.7%
active: SR leukemia -29.9% | RPMI-8226 leukemia -27% | OVCAR-8 ovarian -3.29% | OVCAR-5 ovarian -27.1% | OVCAR-4 ovarian 3.78% | SK-OV-3 ovarian 6.09% | OVCAR-3 ovarian 5.62%

CSc1ccccc1NC(=O)c1ccc2nn(/C(C#N)=C/c3ccccn3)nc2c1
inactive: SK-OV-3 ovarian 42.9%
active: SR leukemia 1.1% | RPMI-8226 leukemia -41.9% | OVCAR-8 ovarian -3.76% | OVCAR-5 ovarian -86.8% | OVCAR-4 ovarian -55.6% | IGROV1 ovarian -67.9% | OVCAR-3 ovarian -87.8% | NCI/ADR-RES ovarian 2.48%

CCCSc1nc(Nc2ccc(S(N)(=O)=O)cc2)c(C#N)c(-c2cc(OC)c(OC)c(OC)c2)n1
active: SR leukemia 6.66% | RPMI-8226 leukemia 3.5%
inactive: OVCAR-8 ovarian 10.2% | OVCAR-5 ovarian 58.5% | OVCAR-4 ovarian 27.5% | SK-OV-3 ovarian 64.9% | IGROV1 ovarian 34.9% | OVCAR-3 ovarian 24.6% | NCI/ADR-RES ovarian 15.1%

CC(=O)Nc1cccc(Nc2nc(N[C@H]3CCCc4ccccc43)c3ccccc3n2)c1
inactive: SR leukemia 81.3% | RPMI-8226 leukemia 103% | OVCAR-8 ovarian 103% | OVCAR-5 ovarian 103% | OVCAR-4 ovarian 104% | SK-OV-3 ovarian 91.6% | IGROV1 ovarian 111% | OVCAR-3 ovarian 107% | NCI/ADR-RES ovarian 100%

N/C(=N\c1nc2ccccc2s1)NC(=O)NCCCCCCO
inactive: SR leukemia 32.4% | RPMI-8226 leukemia 46% | OVCAR-8 ovarian 50.7% | OVCAR-5 ovarian 74.5% | OVCAR-4 ovarian 17.8% | SK-OV-3 ovarian 59.1% | IGROV1 ovarian 61.5% | OVCAR-3 ovarian 61.8% | NCI/ADR-RES ovarian 24.3%

O=C(O)c1cccc(-c2ccc(/C=N/NC(=O)c3[nH]c4ccc(Br)cc4c3-c3ccccc3)o2)c1
inactive: SR leukemia 21.1% | RPMI-8226 leukemia 96.5% | OVCAR-8 ovarian 66.4% | OVCAR-5 ovarian 107% | OVCAR-4 ovarian 73% | SK-OV-3 ovarian 110% | IGROV1 ovarian 85% | OVCAR-3 ovarian 17.1% | NCI/ADR-RES ovarian 73.7%

N#Cc1c(-c2cccnc2)cc(-c2ccc3ccccc3c2)[nH]c1=O
inactive: SR leukemia 73.7% | RPMI-8226 leukemia 51.5% | OVCAR-8 ovarian 78% | OVCAR-5 ovarian 106% | OVCAR-4 ovarian 64.6% | SK-OV-3 ovarian 112% | IGROV1 ovarian 97.6% | OVCAR-3 ovarian 102% | NCI/ADR-RES ovarian 75.3%

CC(=O)Oc1ccccc1C(=O)[Se]C(=NC1CCCCC1)NC1CCCCC1
active: SR leukemia -15.7% | RPMI-8226 leukemia 4.77% | OVCAR-8 ovarian -81.8% | OVCAR-5 ovarian -89.6% | OVCAR-4 ovarian -85.9% | SK-OV-3 ovarian -99.1% | IGROV1 ovarian -94% | OVCAR-3 ovarian -71.6% | NCI/ADR-RES ovarian -63.3%

C=C1CC[C@@H]2[C@]3(C)COC(c4cn[nH]c4-c4ccccc4)O[C@@H]3CC[C@@]2(C)[C@@H]1C/C=C1/C(=O)OCC1O (some centres not stated)
active: SR leukemia -18.9% | RPMI-8226 leukemia -28.6%
inactive: OVCAR-8 ovarian 33% | OVCAR-5 ovarian 22.6% | OVCAR-4 ovarian 11.5% | SK-OV-3 ovarian 107% | IGROV1 ovarian 30.6% | OVCAR-3 ovarian 34.7% | NCI/ADR-RES ovarian 37.8%

CC1CCCCN1CCCNC(=O)N/C(N)=N/c1nc2ccccc2s1 (configuration not stated)
inactive: OVCAR-8 ovarian 75.2% | OVCAR-5 ovarian 38.2% | OVCAR-4 ovarian 74.9% | SK-OV-3 ovarian 58.8% | IGROV1 ovarian 47.9% | OVCAR-3 ovarian 72.4% | NCI/ADR-RES ovarian 64.1%
active: SR leukemia -17.1% | RPMI-8226 leukemia 1.48%

C#CCOc1cc(N(CC)CC)ccc1C(C(=O)NC(C)(C)C)N(C(=O)C1CCc2cc(F)ccc2O1)c1ccc(F)cc1 (configuration not stated)
inactive: SR leukemia 26.7% | RPMI-8226 leukemia 25.4% | OVCAR-8 ovarian 52.4% | OVCAR-5 ovarian 69.7% | OVCAR-4 ovarian 51% | SK-OV-3 ovarian 62.4% | IGROV1 ovarian 68.2% | OVCAR-3 ovarian 47.9% | NCI/ADR-RES ovarian 56.8%

COc1cc(CNC(=O)/C=C/c2ccc3c(c2)OCO3)ccc1OCc1cn(-c2cccc(C(F)(F)F)c2)nn1
active: OVCAR-8 ovarian -9.92% | NCI/ADR-RES ovarian 4.67%
inactive: SR leukemia 41.5% | RPMI-8226 leukemia 40.9% | OVCAR-5 ovarian 36.6% | OVCAR-4 ovarian 34.9% | SK-OV-3 ovarian 47.4% | IGROV1 ovarian 44.7% | OVCAR-3 ovarian 42.9%

CC1=C(C(=O)OCc2ccccc2)C(c2ccc(-n3cncn3)cc2)n2c(nc3ccccc32)N1 (configuration not stated)
inactive: SR leukemia 18% | RPMI-8226 leukemia 35.4% | OVCAR-8 ovarian 86.6% | OVCAR-5 ovarian 79.3% | OVCAR-4 ovarian 83.2% | SK-OV-3 ovarian 73.8% | IGROV1 ovarian 62.2% | OVCAR-3 ovarian 24.2% | NCI/ADR-RES ovarian 41.5%

COc1ccc(-c2cc(C(=O)NCc3ccccc3)nn2-c2ccc(S(C)(=O)=O)cc2)cc1OC
inactive: SR leukemia 82.3% | RPMI-8226 leukemia 86.9% | OVCAR-8 ovarian 100% | OVCAR-5 ovarian 102% | OVCAR-4 ovarian 94.3% | SK-OV-3 ovarian 105% | IGROV1 ovarian 122% | OVCAR-3 ovarian 115% | NCI/ADR-RES ovarian 107%

CCOC(=O)C1=C(N)N(c2ccccc2)C2=C(C(=O)CC(C)(C)C2)C1c1ccc(Cl)cc1Cl (configuration not stated)
active: RPMI-8226 leukemia 7.77%
inactive: SR leukemia 10.1% | OVCAR-8 ovarian 36.7% | OVCAR-5 ovarian 56.9% | OVCAR-4 ovarian 25.3% | SK-OV-3 ovarian 34.5% | IGROV1 ovarian 59.4% | OVCAR-3 ovarian 33.3% | NCI/ADR-RES ovarian 23.6%

COc1ccc(NC(=O)c2sc3nc(C(C)C)ccc3c2N)cc1
inactive: SR leukemia 60% | RPMI-8226 leukemia 54.5% | OVCAR-8 ovarian 89.1% | OVCAR-5 ovarian 83.2% | OVCAR-4 ovarian 56.7% | SK-OV-3 ovarian 97.9% | IGROV1 ovarian 100% | OVCAR-3 ovarian 93.9% | NCI/ADR-RES ovarian 59.6%

COc1ccc(/C=C2\C(=O)Nc3ccc(Cl)cc32)cc1OCc1ccccn1
active: OVCAR-4 ovarian 8.08%
inactive: SR leukemia 31.4% | RPMI-8226 leukemia 39.5% | OVCAR-8 ovarian 31.6% | OVCAR-5 ovarian 50% | SK-OV-3 ovarian 63.3% | IGROV1 ovarian 45.5% | OVCAR-3 ovarian 51.6% | NCI/ADR-RES ovarian 27.3%

CC1CN(c2oc(-c3ccc([N+](=O)[O-])cc3)nc2C#N)CC(C)O1 (configuration not stated)
inactive: SR leukemia 83.3% | RPMI-8226 leukemia 101% | OVCAR-8 ovarian 103% | OVCAR-5 ovarian 107% | OVCAR-4 ovarian 102% | SK-OV-3 ovarian 110% | IGROV1 ovarian 103% | OVCAR-3 ovarian 110% | NCI/ADR-RES ovarian 95.4%

CC1=C(C(=O)OC(C)C)C(c2cccc(O)c2)NC(=S)N1 (configuration not stated)
inactive: SR leukemia 90.7% | RPMI-8226 leukemia 88.9% | OVCAR-8 ovarian 104% | OVCAR-5 ovarian 104% | OVCAR-4 ovarian 98% | SK-OV-3 ovarian 97.9% | IGROV1 ovarian 110% | OVCAR-3 ovarian 120% | NCI/ADR-RES ovarian 105%

N#Cc1c(-c2ccccc2Cl)cc(-c2c[nH]c3ccccc23)[nH]c1=O
active: SR leukemia 9.99%
inactive: RPMI-8226 leukemia 70.7% | OVCAR-8 ovarian 87.4% | OVCAR-5 ovarian 82.1% | OVCAR-4 ovarian 69.6% | SK-OV-3 ovarian 87.8% | IGROV1 ovarian 78.5% | OVCAR-3 ovarian 93.8% | NCI/ADR-RES ovarian 82.3%

O=C(NNc1ccccc1)n1c(=O)c2ccccc2c(=O)n1-c1ccccc1
inactive: SR leukemia 80.8% | RPMI-8226 leukemia 102% | OVCAR-8 ovarian 96.7% | OVCAR-5 ovarian 96.1% | OVCAR-4 ovarian 97.6% | SK-OV-3 ovarian 85.5% | IGROV1 ovarian 96.4% | OVCAR-3 ovarian 104% | NCI/ADR-RES ovarian 98.3%

Cc1cc(C)cc(C(=O)Nc2cccc(-c3cn(-c4ccc(S(N)(=O)=O)cc4)nn3)c2)c1
active: SK-OV-3 ovarian 9.56%
inactive: SR leukemia 51.6% | RPMI-8226 leukemia 89.8% | OVCAR-8 ovarian 18.7% | OVCAR-5 ovarian 81.5% | OVCAR-4 ovarian 42.1% | IGROV1 ovarian 15.4% | OVCAR-3 ovarian 87.4% | NCI/ADR-RES ovarian 55.9%

O=C(O)c1cccc(-c2ccc(/C=N/NC(=O)c3[nH]c4ccc(Br)cc4c3-c3ccccc3)s2)c1
inactive: SR leukemia 24.1% | RPMI-8226 leukemia 54.2% | OVCAR-8 ovarian 44.9% | OVCAR-5 ovarian 112% | OVCAR-4 ovarian 42% | SK-OV-3 ovarian 103% | IGROV1 ovarian 37.9% | OVCAR-3 ovarian 22.3%
active: NCI/ADR-RES ovarian -22.5%
